# Measurements published in PubChem BioAssay AID493221 (Johns Hopkins Ion Channel Center, 2011).
# Out of some 2,400 compounds screened, about 1,700 (71%) were called active.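 Rule for the calls: active = choline transporter activity left, mean of duplicates at 10 µM, below buffer-only control mean minus 3 SD; inactive = the rest.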 So high a share suggests a set chosen from earlier hits. These entries were drawn from the full list.
# Target: High affinity choline transporter 1 (Homo sapiens) (UniProt Q9GZV3)
# Sequence (Q9GZV3 whole entry, looked up): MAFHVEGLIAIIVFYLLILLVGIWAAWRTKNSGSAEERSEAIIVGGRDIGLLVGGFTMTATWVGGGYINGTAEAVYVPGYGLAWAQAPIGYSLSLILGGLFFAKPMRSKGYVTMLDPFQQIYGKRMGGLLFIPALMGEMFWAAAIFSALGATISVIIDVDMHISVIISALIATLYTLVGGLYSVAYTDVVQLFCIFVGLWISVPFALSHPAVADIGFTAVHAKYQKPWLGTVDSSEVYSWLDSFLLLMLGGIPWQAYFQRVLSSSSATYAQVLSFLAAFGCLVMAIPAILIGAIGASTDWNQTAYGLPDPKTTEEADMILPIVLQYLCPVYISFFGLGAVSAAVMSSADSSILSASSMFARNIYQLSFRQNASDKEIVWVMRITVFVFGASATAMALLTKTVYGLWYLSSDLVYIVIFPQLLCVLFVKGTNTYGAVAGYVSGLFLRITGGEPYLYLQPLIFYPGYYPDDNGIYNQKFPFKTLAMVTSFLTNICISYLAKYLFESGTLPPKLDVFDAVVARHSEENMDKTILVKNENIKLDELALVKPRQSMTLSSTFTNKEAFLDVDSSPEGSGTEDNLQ
# Experiment: human choline transporter blockers – cell-based, membrane potential dye, duplicate, confirmation (AID 493221)
# Details: CHT-expressing cells, at 10 µM, LV-to-AA substituted CHT, HEK293 cells
row,SMILES,CHT activity remaining % of control (hits give low values)
1,CCOCCCN(C)C1CCN(C(=O)c2oc3ccccc3c2NC(=O)COc2cccc(C)c2)CC1,44.8% (active)
2,CC1CCN(CCCNC(=O)CN2C(=O)CSc3ccc(S(=O)(=O)N4CCCCC4)cc32)CC1,53.6% (active)
3,O=C(O)c1ccc(/C=C2\SC(=S)N(NC(=O)c3ccc(Br)cc3)C2=O)cc1,41.7% (active)
4,Cc1cccc(C)c1NC(=O)c1ccc(CN2CCc3ccccc3C2)cc1,53.4% (active)
5,COC(=O)c1ccccc1NC(=O)Cn1nc(C(F)(F)F)c2c1CCC2,inactive
6,CN(CCC#N)c1ncnc2scc(-c3ccccc3)c12,50.5% (active)
7,COc1cccc(-c2nn(-c3ccccc3)cc2/C=C(\C#N)C(=O)NCCCn2ccnc2)c1,28.8% (active)
8,O=C(Cn1nc(C(F)(F)F)c2c1CCC2)NCc1ccc(F)cc1,63.8% (active)
9,Cc1cccc(N(C)C(=O)CN2C(=O)COc3ccc(S(=O)(=O)N4CCCCCC4)cc32)c1,56.8% (active)
10,CCCCCn1c(=O)c(C(=O)OCC)c(Cl)c2ccccc21,45.3% (active)
11,O=C(CCCN1C(=O)CSc2ncccc21)N1CCN(c2cccc(C(F)(F)F)c2)CC1,42.1% (active)
12,CC(NC(=O)c1ccc(N2CCNCC2)c([N+](=O)[O-])c1)C12CC3CC(CC(C3)C1)C2 (centres undefined),52.3% (active)
13,O=C(O)c1ccc(N/N=C/c2cn(-c3ccccc3)nc2-c2cccs2)cc1,65.1% (active)
14,COCCNc1nc(-n2nc(C)cc2C)nc2sc3c(c12)CCCC3,71.2% (active)
15,O=C(O)CC1=C(Nc2ccccc2)C(=O)N(c2ccccc2)C1c1ccc(Cl)cc1 (centres undefined),26.7% (active)
16,COc1ccc(C(=O)NC(Cc2ccc(OC(=O)c3ccc(OC)cc3)cc2)C(=O)O)cc1 (centres undefined),18.8% (active)
17,O=S(=O)(c1cccc(-c2nnc(SC(F)F)n2-c2ccccc2)c1)N1CCCCC1,inactive
18,CCOC(=O)N1CCN(C(=O)c2ccc(CN(c3ccc(C)c(C)c3)S(C)(=O)=O)cc2)CC1,inactive
19,C=CCn1c(SCc2ccc(C(=O)NCCO)cc2)nc2ccccc2c1=O,inactive
20,Cc1ccc(SC(CC(=O)c2ccc(C(C)(C)C)cc2)C(=O)O)cc1 (centres undefined),42% (active)
21,O=C(OCC(=O)c1c[nH]c2ccccc12)c1cccc(O)c1,56% (active)
22,CC1CCCC(NC(=O)c2cccc(N3CCCC3=O)c2)C1C (centres undefined),45.1% (active)
23,Cc1oc2c(F)c(F)c(F)c(F)c2c1S(=O)(=O)Nc1cccc(C(F)(F)F)c1,57.3% (active)
24,CN(C)c1ccc(Nc2c3c4c(cccc4n(C)c2=O)C(=O)c2ccccc2-3)cc1,42.1% (active)
25,Cc1cccnc1NC(=O)c1cccc(S(=O)(=O)N2CCN(c3ccc(F)cc3)CC2)c1,56.9% (active)

row,SMILES,CHT activity remaining % of control (hits give low values)
1,CC(C)(C)C(=O)/C(C#N)=C/c1ccc(O)cc1,68.6% (active)
2,CC1CCN(C(=O)CN(c2ccc(Oc3ccccc3)cc2)S(C)(=O)=O)CC1,inactive
3,COc1ccc(C(=O)NC(C)c2nccs2)cc1OC1CCN(C(C)C)CC1 (centres undefined),22.1% (active)
4,CCc1nc(C)cn1S(=O)(=O)c1cc([N+](=O)[O-])ccc1Cl,inactive
5,OC1CN=C2Sc3ccccc3N2C1 (centres undefined),46.2% (active)
6,CCN(Cc1ccccc1)S(=O)(=O)c1cc(C(=O)O)ccc1OC,58.7% (active)
7,CCCn1c2ccccc2c2cnn(CC(=O)NCCCN3CCCCC3CC)c(=O)c21 (centres undefined),36.8% (active)
8,O=C(Nc1ccc(F)c(Cl)c1)C1CCN(S(=O)(=O)c2cccnc2)CC1,38.1% (active)
9,Cc1nn(CC(=O)NCC2CCCO2)c(=O)c2cc3ccccc3n12 (centres undefined),inactive
10,CCOC(=O)C1(CCOC)CCN(Cc2ccc(C(=O)OC)cc2)CC1,71% (active)
11,CCC(=O)Nc1nnc(S(=O)(=O)N(CC(C)C)c2ccccc2)s1,inactive
12,COc1ccc(/C=C2/SC(=O)N(CCCCCC(=O)Nc3ccccc3C(=O)O)C2=S)cc1,29.7% (active)
13,O=C(c1cccs1)C1C(c2ccc(Br)cc2)NC(=S)NC1(O)C(F)(F)F (centres undefined),54.2% (active)
14,CCc1ccc2c(c1)C1(NN=C(c3ccccc3)S1)C(=O)N2 (centres undefined),54.3% (active)
15,COc1nc(OC)nc(N(C)CCO)n1,inactive
16,O=C(Cn1ncc2c3ccccc3n(Cc3ccccc3)c2c1=O)NCCCN1CCOCC1,32.8% (active)
17,CC(C)CCn1c(CN(C)Cc2ccccc2)nc2c1c(=O)n(C)c(=O)n2C,inactive
18,Nc1cc(N2CCCCCC2)c2nonc2c1[N+](=O)[O-],68.5% (active)
19,C/C(=N\Nc1nc2ccccc2[nH]1)c1cccs1,19.1% (active)
20,O=C1c2cccc3cccc(c23)C(=O)N1CCCCCc1n[nH]c(=S)o1,inactive
21,N#Cc1ccc(C(=O)Nc2cccc3cccnc23)c(F)c1,inactive
22,O=C1/C(=C/c2ccc(F)cc2)SC(=S)N1NS(=O)(=O)c1ccccc1,71.2% (active)
23,CC(C)n1c(=S)[nH]c2cc(C(F)(F)F)ccc21,59.3% (active)
24,O=C(c1c(F)cccc1Cl)N1CCN(S(=O)(=O)c2ccc3c(c2)OCCCO3)CC1,inactive
